Screening data: PubChem BioAssay, several laboratories
Granule exo inh: LAMP-1 surface exposure blockers, TALL-104 cells – cell-based, flow cytometry, MLPCN library, primary screen; actives 0.66% (n = 360,000); inhibition, % at 10 µM; AID 651702, 2012; TALL-104 LAMP-1 surface exposure; cells stimulated with thapsigargin and PMA;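 active = inhibition above about 55%, limit read from the data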
ALR H2O2 inh: inhibitors of human ALR sulfhydryl oxidase, primary screen, biochemical, H2O2 detection, HRP-luminol luminescence, single point. FAD-linked sulfhydryl oxidase ALR (Homo sapiens), P55789. purified ALR, DTT oxidation. inhibition, % (test concentration not listed). actives 3.8% (n = 290,000);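 active = mean replicate inhibition above about 79%, with every replicate also reaching it, limit read from the data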
Target sequence (P55789 whole entry, looked up): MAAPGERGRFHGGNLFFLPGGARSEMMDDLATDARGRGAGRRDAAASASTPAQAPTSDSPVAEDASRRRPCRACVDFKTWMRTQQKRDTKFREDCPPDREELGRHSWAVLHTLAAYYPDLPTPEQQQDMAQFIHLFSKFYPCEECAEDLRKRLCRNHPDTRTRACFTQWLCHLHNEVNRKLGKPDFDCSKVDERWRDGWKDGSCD
M18AAP inhibitor: PfM18AAP inhibitors, malaria aminopeptidase, primary screen, biochemical, QFRET, recombinant enzyme; H-Glu-NHMec fluorogenic cleavage; inhibition, % at 7.35 µM; actives 1.2% (n = 290,000);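 active = inhibition above the campaign mean inhibition over all tested compounds plus 3 SD, cut at about 28% in these data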;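 note: 0% = plate median of test compound wells and 100% = 2 mM ZnCl2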
SMARCA2 activ: SMARCA2 (BRM) function activators, primary screen, cell-based, luminescence, high throughput | actives 1% (n = 370,000) | activation, % at 9.1 µM | MG213 cells, MMTV-luciferase reporter, dexamethasone, overnight; in the data active = activation above about 7.8%;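 note: 0% = vehicle wells and 100% = reference activator wells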
GASC-1 inh: inhibitors of GASC-1 histone demethylase, primary screen, biochemical, fluorescence, DELFIA europium; actives 0.069% (n = 330,000); inhibition, % at 2.35 µM; AID 2099, 2009; Lysine-specific demethylase 4C (Homo sapiens), Q9H3R0; GST-JMJD2C(1-420) H3K9me3 demethylation;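 active = more than half of a compound's replicate wells show inhibition beyond 50%, single wells judged on their own value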;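 note: signal counts dimethyl H3K9 product captured on neutravidin plate; 0% = median of DMSO wells and 100% = 0.3 times that DMSO median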
Target sequence (Q9H3R0 1-420 limits assumed): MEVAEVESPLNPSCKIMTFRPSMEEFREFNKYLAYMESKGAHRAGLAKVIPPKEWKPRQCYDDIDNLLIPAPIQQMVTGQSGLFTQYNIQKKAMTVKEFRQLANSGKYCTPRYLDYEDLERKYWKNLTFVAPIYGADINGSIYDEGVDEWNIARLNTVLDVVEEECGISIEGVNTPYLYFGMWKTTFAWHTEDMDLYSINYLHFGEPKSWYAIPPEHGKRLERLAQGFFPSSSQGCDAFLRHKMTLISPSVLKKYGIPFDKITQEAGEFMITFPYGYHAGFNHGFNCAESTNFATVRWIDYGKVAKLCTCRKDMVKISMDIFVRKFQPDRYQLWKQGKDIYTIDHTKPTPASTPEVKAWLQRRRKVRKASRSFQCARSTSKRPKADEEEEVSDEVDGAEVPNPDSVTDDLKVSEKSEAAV
beta cell repl: inducers of MIN6 beta-cell proliferation, primary screen, ATP luminescence, uHTS. MIN6 cells proliferation, ATPlite luminescence, 48 h; cells starved in 0.2% serum; 100% = growth in 10% serum. proliferation, % at 10 µM. actives 0.29% (n = 330,000);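 active = compounds whose signal lies at least 3.5 SD above the mean of all wells on their plate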;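 note: 0% = DMSO-treated cells in low-serum medium and 100% = 10% serum control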
* = called active by the depositor; x = no result given; ! = a repeat was not active. This is a sample that favours compounds with a hit; in the whole collection about 5.4% have one here.

SMILES | Granule exo inh | ALR H2O2 inh | M18AAP inhibitor | SMARCA2 activ | GASC-1 inh | beta cell repl
COc1cc(-n2c(-c3ccccc3)n[nH]c2=S)c(OC)cc1Cl | 28.9 | 78.9* | 13.7 | 0.2 | 25.3 | 2.5
CC(=O)N1CCN(C(=O)CN2C(=O)CC(C)(C)S(=O)(=O)c3ccccc32)CC1 | x | x | x | 2.6 | x | x
CCNC(=O)Oc1ccc(-c2csnn2)cc1 | 0.3 | 99.0* | 1.9 | -1.5 | 21.9 | -0.6
c1ccc(Oc2nc(N3CCOCC3)nc(N3CCOCC3)n2)cc1 | 1.7 | 88.2* | -9.9 | -0.1 | -6.4 | 5.8
[O-][n+]1cc(Cl)cc(Cl)c1 | -8.1 | x | x | -2.6 | x | x
NNc1nc2c(F)cccc2s1 | 1.7 | -4.2 | 30.4* | 0.5 | 8.4 | 0.0
Cc1cc(N)c(NC2=CC(=O)CC(C)(C)C2)cc1C | -0.5 | 98.5* | 3.8 | 2.3 | -2.4 | -0.6
O=C(O)c1ccc(-n2nc(-c3ccccc3O)nc2-c2ccccc2O)cc1 | x | x | x | -6.2 | x | x
O=C1c2ccccc2NC(c2cccc([N+](=O)[O-])c2)N1CCc1ccccc1 (configuration not stated) | 76.4* | -4.0 | 2.5 | 3.7 | -9.8 | 0.0
Cc1cccc(NC(=O)CSCC(=O)Nc2ccccc2N2CCCC2)c1 | 0.9 | 98.9* | 23.4 | -3.8 | -16.1 | -4.3
Cc1cccc(NC(=O)C2CCCN(S(=O)(=O)c3c(C)nn(C)c3C)C2)c1 (configuration not stated) | 1.2 | -0.4 | x | 0.0 | -1.4 | -2.0
O=C(CNCc1ccco1)Nc1ccc(N2CCCCCC2)cc1 | 0.1 | 98.9* | 5.5 | -2.3 | 1.9 | -2.0
COC(=O)c1[nH]c2ccc(C)cc2c1NC(=O)Nc1ccccc1OC | -5.4 | 96.6* | -0.7 | 1.3 | -9.9 | -2.2
COc1ccc(NS(=O)(=O)Cc2ccccc2)cc1OC | -1.4 | x | 0.8 | -4.4 | 3.0 | 0.4
COc1cccc(NC(=O)CN(C2=NC3CS(=O)(=O)CC3S2)c2cccc(C)c2)c1 (configuration not stated) | 1.0 | 98.4* | 5.2 | 7.0 | -8.2 | -3.8
COc1cccc(CN2CCc3[nH]c(=S)[nH]c(=O)c3C2)c1 | -7.1 | 40.5 | 29.9* | -3.0 | 1.8 | -3.9
COc1cccc(CN2CCN(c3ncccn3)CC2)c1 | -0.2 | -11.3 | 2.0 | -4.0 | -2.7 | -2.1
O=C(Cn1c(=O)c2sccc2n(Cc2cccc([N+](=O)[O-])c2)c1=O)NCCc1ccccc1 | -1.2 | -5.0 | 4.1 | -2.2 | -8.1 | -1.6
c1coc(-c2nnc(-c3ccco3)nn2)c1 | 7.0 | x | 53.8* | 0.5 | -19.3 | -6.3
O=C(Nc1cccc(C(F)(F)F)c1)C(Sc1cccc[n+]1[O-])c1ccccc1 (configuration not stated) | -1.7 | 78.3* | -3.9 | -1.3 | -4.3 | 0.0
COc1cccc(CNc2ccc3[nH]c(=O)[nH]c3c2)c1OCc1ccccc1Cl | 11.8 | 97.4* | -39.3 | -2.4 | -5.2 | -3.7
Cc1ccc(N/N=C2/CCCNC2=O)cc1 | 2.2 | 90.0* | -5.9 | 2.1 | -2.2 | -2.3
CC(C)CNS(=O)(=O)/C=C/c1ccccc1CNC(=O)OC(C)(C)C | x | x | x | -0.6 | x | x
O=C(NN1C(=O)/C(=C/c2ccc(O)cc2)SC1=S)c1cccc(O)c1 | -0.1 | 99.2* | 15.2 | 0.0 | -7.1 | -3.6
O=C(NCCNC(=O)c1ccccn1)c1ccccc1 | -0.6 | 94.8* | 4.4 | -2.7 | -12.4 | 0.9
SMILES | Granule exo inh | ALR H2O2 inh | M18AAP inhibitor | SMARCA2 activ | GASC-1 inh | beta cell repl
Cc1cccn2c(=O)c(C(=O)NC3CC(C)CC(C)(C)C3)c(O)nc12 (configuration not stated) | 2.7 | -0.1 | x | 2.9 | 52.5* | -5.8
CCOc1ccccc1N1C(=O)CC(Nc2ccc(N3CCOCC3)cc2)C1=O (configuration not stated) | -1.2 | 98.3* | 5.8 | -1.6 | 0.4 | -1.1
COC(=O)[C@]12C[C@H](CC(=O)N3CCC(c4ccccc4)CC3)C(=O)N(Cc3cccc4ccccc34)C1=C[C@H](C(C)(C)C)O[C@@H]2C | x | x | x | -5.4 | x | x
COc1cccc(/C=C2\SC(=O)N(CC(=O)NCCCn3ccnc3)C2=O)c1 | 4.2 | 98.9* | 2.3 | 4.2 | -19.6 | -0.9
O=S(=O)(Nc1cccc2ccccc12)c1cccc2nonc12 | -4.6 | 17.2 | -17.9 | 2.1 | -32.1 | -0.1
OCCNc1cc(-n2nc(-c3ccccc3)cc2-c2ccccc2)ncn1 | -3.8 | 96.5* | 0.1 | -0.9 | -0.2 | -0.7
CSc1c(N(C)C)c(=O)c1=S | x | x | x | 6.9 | x | x
C=CS(=O)(=O)c1ccc(Oc2ccc(S(=O)(=O)C=C)cc2)cc1 | 88.8* | 24.1 | -10.3 | -11.7 | -11.8 | -5.5
O=C(COC(=O)c1cc(-c2cccs2)nc2ccccc12)NCc1ccco1 | 8.6 | 8.4 | 9.3 | -0.1 | 11.8 | -0.9
COc1ccc(-n2c(C)c([N+](=O)[O-])c3ccc(O)c(CN4CCCCC4)c32)cc1 | 63.3* | 45.1 | 5.2 | -2.8 | -0.8 | -3.8
Cc1ccsc1/C=N/NC(=O)CO | 1.2 | -6.7 | -2.6 | 4.1 | -10.0 | 0.2
Cn1c(=O)[nH]c(NCCc2ccc(O)cc2)c([N+](=O)[O-])c1=O | -3.8 | 80.7* | x | 2.3 | 3.3 | 2.7
COc1ccc(-c2noc(C3CCCN(C(=O)Nc4ccc5c(c4)OCO5)C3)n2)cc1 (configuration not stated) | x | x | x | -2.6 | x | x
CCOC(=O)N1CCC(NC(=O)CS(=O)Cc2nc(-c3ccc(C)cc3)oc2C)CC1 (configuration not stated) | 38.7 | 99.2* | 0.6 | -2.1 | 2.6 | -2.0
COC(=O)[C@]12C[C@H](CC(=O)N3CCC(c4ccccc4)CC3)C(=O)N(Cc3ccc4c(c3)OCO4)C1=C[C@H](COCc1ccccc1)O[C@@H]2C | x | x | x | -1.4 | x | x
O=C(CN1CCN(c2ccc(F)cc2)CC1)OCc1ccccc1 | 4.4 | 91.7* | 5.5 | -2.3 | -5.0 | -2.1
Oc1ccc(C2CNCCc3c2cc(O)c(O)c3Cl)cc1 (configuration not stated) | -3.7 | 99.1*! | x | 2.7 | 4.3 | -4.4
COc1cc(C2NC(=S)NC(C)=C2C(=O)OC(C)C)ccc1OC(C)C (configuration not stated) | -5.0 | 96.0* | -2.0 | -0.5 | -5.7 | -1.8
O=C(COc1ccc(Nc2ccccc2)cc1)Nc1ccncc1 | 6.2 | 90.1* | x | -4.5 | 1.5 | -7.8
Cc1ccc2c(c1)C(CS(=O)(=O)NCc1ccc(F)cc1)NC2 (configuration not stated) | x | x | x | 5.0 | x | x
CCCC(=O)Nc1ccc(-c2ccc(NC(=O)CCC)cc2)cc1 | 7.3 | x | 5.6 | -4.3 | 8.3 | 0.0
CCN(CC)c1ccc(C2NC(=O)NC(C)=C2C(=O)Nc2ccccc2)cc1 (configuration not stated) | -5.4 | 98.7* | -1.7 | 0.4 | 102.6 | -2.1
CC(=O)N1CCc2cc(S(=O)(=O)NCCC(=O)N(C)C3CCCCC3)ccc21 | x | x | x | -7.0 | x | x
CN(C)c1ccc(NC(=O)c2cccc(N3C(=O)C4C5C=CC(C5)C4C3=O)c2)cc1 (configuration not stated) | 7.3 | 99.2* | -7.2 | -3.5 | 15.6 | 1.4
COc1cc(NC(=O)CSc2ccc(-c3ccco3)nn2)cc(OC)c1 | 2.6 | 98.2* | -18.6 | -0.8 | -0.8 | -3.5
